# According to PubChem BioAssay (NCATS):
# Inconclusive results are not listed. Some of the results follow. Entries that show only a call come without a potency. Calls of active or inactive are those of the source. Unless noted, calls come from the whole dose curve; as a rule, active = well fitted curve in the direction sought with a large enough effect; inconclusive = small, poorly fitted or top-dose-only effect, or another doubt; inactive = no such curve, though single readings can be large; an effect the other way counts as inactive or inconclusive.
# Legend:
# [1] = biological target: Tyrosyl-DNA phosphodiesterase 1 (Homo sapiens) (UniProt Q9NUW8); assay: Confirmation Assay for Inhibitors of Tyrosyl-DNA Phosphodiesterase (TDP1) (AID 489007); settings: recombinant human TDP1 enzymatic activity, dose-response; note: potency is the fitted concentration of half-maximal effect; nearly all actives have a fitted effect of over 40% in size
# Method in brief: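 Confirmation of primary-screen follow-ups in a qHTS format. Substrate cleavage by Tdp1 (1 nM) of a 3'-phosphotyrosine-FITC, 5'-biotin oligo (15 nM) was monitored as decreased AlphaScreen signal after a 5 min room-temperature reaction.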
# [2] = biological target: Tumor susceptibility gene 101 protein (Homo sapiens) (UniProt Q99816); assay: qHTS Assay for Iinhibitors of HIV-1 Budding by Blocking the Interaction of PTAP/TSG101: Hit Validation (AID 651600); settings: PTAP peptide/TSG101 UEV interaction, biochemical assay; series mostly up to 57.5 µM; note: nearly all actives have a fitted effect of over 70% in size
# Method in brief: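 Fluorescence polarization binding assay: Tsg101 binding domain (10 uM) mixed with compounds and FITC-labeled PTAP peptide (50 nM) in HEPES pH 7.5, 0.15 M NaCl, 0.01% Tween 20, EDTA, TCEP; 20 min at r.t.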
# [3] = biological target: DNA repair nuclease/redox regulator APEX1 (Homo sapiens) (UniProt P27695); assay: qHTS FP-Based Assay for Inhibitors of the Human Apurinic/apyrimidinic Endonuclease 1 (APE1) (AID 2573); settings: APE1 binding to TAMRA-labelled double-stranded DNA, fluorescence polarization displacement; series mostly up to 28.5 µM
# [4] = biological target: DNA polymerase iota (Homo sapiens) (UniProt Q9UNA4); assay: qHTS for Inhibitors of Polymerase Iota: Confirmatory Assay for Cherry-picked Compounds (AID 720496); settings: Pol iota primer extension, TAMRA/BHQ fluorescence; note: potency is the fitted concentration of half-maximal effect
# Method in brief: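 Buffer-only wells, without enzyme, serve as negative control. Test wells hold 10 nM Pol iota preincubated 15 min with compound before 50 nM final fluorogenic DNA substrate is added; signal is read at 0 and 10 min.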
# [5] = biological target: Bifunctional 3'-5' exonuclease/ATP-dependent helicase WRN (Homo sapiens) (UniProt Q14191); assay: qHTS for Inhibitors of WRN Helicase: Confirmatory Assay for Cherry-picked Compounds. (AID 720497); settings: WRN helicase DNA unwinding, fluorescence kinetic; note: potency is the fitted concentration of half-maximal effect; nearly all actives have a fitted effect of over 65% in size
# Method in brief: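 WRN (20 nM) was preincubated 15 min at RT with compound, then started with 100 nM forked duplex oligonucleotide and 2 mM ATP. Unwinding was read kinetically by red fluorescence (ex 525/em 598 nm), normalized to enzyme-free and uninhibited controls.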
# [6] = qHTS for Inhibitors of WRN Helicase: Thiazole Orange DNA Binding Counterscreen (AID 720499); settings: thiazole orange DNA binding displacement, fluorescence; series mostly up to 57.1 µM;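 note: drop in dye fluorescence marks compound binding to DNA; nearly all actives have a fitted effect of over 60% in size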
# Method in brief: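 Thiazole orange displacement counterscreen: compounds added to 50 nM unlabeled DNA with 100 nM ThO. Fluorescence (ex 480, em 530 nm) read after 15 min at room temperature; activity flags nonspecific DNA binding.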
# [7] = biological target: DNA polymerase eta (Homo sapiens) (UniProt Q9Y253); assay: qHTS for Inhibitors of Polymerase Eta: Confirmatory Assay for Cherry-picked Compounds (AID 720502); settings: Pol eta primer extension, TAMRA/BHQ fluorescence, 10 min; note: potency is the fitted concentration of half-maximal effect
# Method in brief: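 Strand-displacement fluorescence (525 nm excitation, 598 nm emission) was read kinetically at 0 and 10 min after adding 50 nM final TAMRA-reporter/BHQ-2-template substrate. Beforehand, 10 nM Pol eta had been exposed to compound for 15 min at room temperature.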
# [8] = biological target: RecQ-like DNA helicase BLM (Homo sapiens) (UniProt P54132); assay: qHTS for Inhibitors of WRN Helicase: BLM Helicase Counterscreen for WRN Inhibitors (AID 720503); settings: Recombinant BLM helicase DNA unwinding, red fluorescence; note: potency is the fitted concentration of half-maximal effect; nearly all actives have a fitted effect of over 60% in size
# Method in brief: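 1 nM BLM, Tris pH 8.0/NaCl/MgCl2/DTT/Tween-20; cpd preinc 15 min RT; start w/ 100 nM DNA + 2 mM ATP final; fluorescence (ex 525/em 598) two reads 15 min apart; normalized to enzyme-free and DMSO controls.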
# [9] = biological target: Guanine nucleotide-binding protein G(i) subunit alpha-1 (Homo sapiens) (UniProt P63096); assay: qHTS Assay for Inhibitors of RGS12 GoLoco Motif Activity (Green Fluorophore) (AID 879); settings: Galphai1/FITC-RGS12 GoLoco peptide, fluorescence polarization; series mostly up to 57.1 µM;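 note: negative values mean loss of peptide binding seen as reduced polarization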
# Method in brief: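 Fluorescence polarization assay: 50 nM Gαi1 with 10 nM FITC-labeled RGS12 GoLoco peptide in 10 mM Tris pH 7.5, 150 mM NaCl, 0.1 mM GDP, 0.05% NP40, 10 min at room temperature with compound.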
# [10] = qHTS Assay for Identification of Small Molecule Agonists for Thrombopoietin (TPO) Signaling Pathway (AID 917); settings: TPO signaling pathway reporter cells, agonist qHTS, stimulated with TPO at its EC50; series mostly up to 38.5 µM
# Method in brief: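 Murine Ba/F3 cells expressing human TPO receptor and GPIIb-promoter luciferase, IL-3-starved overnight, given compound plus TPO at 26 pM (EC50). After 24 h at 37 C, 5% CO2, luminescence read.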
# [11] = biological target: Pyruvate kinase PKM (Homo sapiens) (UniProt P14618); assay: qHTS Assay for Activators of Human Muscle Pyruvate Kinase (AID 954; active = well fitted curve in the direction sought with a large enough effect, not every such curve was filed as active); settings: purified human muscle pyruvate kinase, luciferase-coupled luminescence, 1 h; series mostly up to 57.5 µM
# Method in brief: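 Reaction: 0.1 nM purified PKM2 with 0.5 mM phosphoenolpyruvate and 0.1 mM ADP, room temperature, 1 h. Readout: luciferase-based ATP luminescence after stop reagent. Activators judged against a 0.3 nM enzyme column.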
# [12] = biological target: Alpha-galactosidase A (Homo sapiens) (UniProt P06280); assay: Counterscreen for Glucocerebrosidase Inhibitors: qHTS Assay for Human alpha-Galactosidase at pH 4.5 (AID 992); settings: purified enzyme, fluorogenic substrate; series mostly up to 76.9 µM
# Method in brief: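 Concentration-response curves (0.7 nM to 77 uM final) were modeled with the Hill equation to give AC50. Reactions: 2 nM enzyme, 80 uM fluorogenic alpha-galactoside, pH 4.5 citric acid buffer, 20 min, room temperature.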
# [13] = biological target: alpha-glucosidase (Oryza sativa, rice) (UniProt Q653V4); assay: Counterscreen for Glucocerebrosidase Inhibitors: qHTS Assay for Rice alpha-Glucosidase at pH 5.0 (AID 997); settings: rice alpha-glucosidase enzyme activity; series mostly up to 76.9 µM
# Method in brief: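 Rice alpha-glucosidase (4 nM final) with 400 uM 4-methylumbelliferyl-alpha-D-glucopyranoside in citrate buffer pH 5.0, 20 min at room temperature, stopped at pH 10; fluorescence 365/440 nm, compounds 0.7 nM–77 uM, AC50 from Hill fits.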
# [14] = Cytometric Cell-Based qHTS for Inhibitors of the mTORC1 Signaling Pathway in MEF (Tsc2-/-, p53-/-) Cells (AID 2660); settings: mTORC1 pathway cytometry; series mostly up to 38.3 µM;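 note: Tsc2 and p53 null MEFs carrying empty vector with compound for 24 h; percent of cells above a phospho-rpS6 to PI ratio cutoff in each well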
# Method in brief: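 Cells are plated, treated with compound for 24 hrs at 37 degree Celsius, then fixed, blocked and immunostained for phospho-rpS6 Ser235/236. Propidium iodide counterstain follows. Per-well % positive cells is derived from the PI-normalized phospho-S6 signal.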
# [15] = High Content Imaging Cell-Based qHTS for Inhibitors of the mTORC1 Signaling Pathway in MEF (Tsc2-/-, p53-/-) Cells (AID 2666); settings: at 38.3 µM (top of the series);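 note: percent of cells scored positive for phospho-rpS6 Ser235/236 immunostaining by imaging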
# Method in brief: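 Cells were plated, dosed with compound after 24 hrs, and incubated another 24 hrs at 37 degree Celsius. Fixed cells were immunostained for phospho-rpS6 Ser235/236 and counterstained, and the normalized signal was scored as % active cells against rapamycin and DMSO controls.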
# [16] = High Content Imaging Cell-Based qHTS for Inhibitors of the mTORC1 Signaling Pathway in MEF Cells (AID 2667); settings: series mostly up to 38.3 µM;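 note: Tsc2-/- p53-/- MEFs stably re-expressing wild-type Tsc2 exposed 24 h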
# Method in brief: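 Immunofluorescence for rpS6 phosphorylation in MEFs of Tsc2-/-, p53-/- background rescued with WT Tsc2. Compound exposure lasted 24 hrs. Inhibition was scored against rapamycin-treated control wells.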
# Chain of DNA repair nuclease/redox regulator APEX1 (Homo sapiens) (P27695 whole entry, looked up): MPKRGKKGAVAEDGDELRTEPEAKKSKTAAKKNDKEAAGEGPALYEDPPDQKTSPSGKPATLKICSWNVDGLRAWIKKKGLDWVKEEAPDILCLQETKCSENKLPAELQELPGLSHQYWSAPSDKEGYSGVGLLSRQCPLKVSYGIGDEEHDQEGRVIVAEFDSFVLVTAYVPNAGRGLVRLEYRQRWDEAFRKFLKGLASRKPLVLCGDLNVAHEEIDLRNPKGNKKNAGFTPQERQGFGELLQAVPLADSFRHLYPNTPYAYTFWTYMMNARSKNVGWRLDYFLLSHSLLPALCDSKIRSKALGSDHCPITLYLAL
# Chain of Tyrosyl-DNA phosphodiesterase 1 (Homo sapiens) (Q9NUW8 whole entry, looked up): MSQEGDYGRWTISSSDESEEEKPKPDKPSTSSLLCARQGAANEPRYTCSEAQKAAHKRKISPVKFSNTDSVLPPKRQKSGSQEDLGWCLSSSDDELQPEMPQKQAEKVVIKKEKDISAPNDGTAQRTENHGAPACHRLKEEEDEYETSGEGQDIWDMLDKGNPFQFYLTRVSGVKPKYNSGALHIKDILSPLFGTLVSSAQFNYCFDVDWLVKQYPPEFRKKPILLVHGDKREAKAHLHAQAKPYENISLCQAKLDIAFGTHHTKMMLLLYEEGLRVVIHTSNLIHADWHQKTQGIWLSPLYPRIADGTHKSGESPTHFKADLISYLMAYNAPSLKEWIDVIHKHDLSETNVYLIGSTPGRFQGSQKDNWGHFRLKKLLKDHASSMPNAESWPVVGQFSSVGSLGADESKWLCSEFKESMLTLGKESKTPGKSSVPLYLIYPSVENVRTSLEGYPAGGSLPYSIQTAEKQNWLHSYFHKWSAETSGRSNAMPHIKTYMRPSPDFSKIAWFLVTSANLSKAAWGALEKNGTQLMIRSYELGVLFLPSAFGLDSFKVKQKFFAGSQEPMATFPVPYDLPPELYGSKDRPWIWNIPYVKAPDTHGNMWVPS
# Chain of DNA polymerase iota (Homo sapiens) (Q9UNA4 whole entry, looked up): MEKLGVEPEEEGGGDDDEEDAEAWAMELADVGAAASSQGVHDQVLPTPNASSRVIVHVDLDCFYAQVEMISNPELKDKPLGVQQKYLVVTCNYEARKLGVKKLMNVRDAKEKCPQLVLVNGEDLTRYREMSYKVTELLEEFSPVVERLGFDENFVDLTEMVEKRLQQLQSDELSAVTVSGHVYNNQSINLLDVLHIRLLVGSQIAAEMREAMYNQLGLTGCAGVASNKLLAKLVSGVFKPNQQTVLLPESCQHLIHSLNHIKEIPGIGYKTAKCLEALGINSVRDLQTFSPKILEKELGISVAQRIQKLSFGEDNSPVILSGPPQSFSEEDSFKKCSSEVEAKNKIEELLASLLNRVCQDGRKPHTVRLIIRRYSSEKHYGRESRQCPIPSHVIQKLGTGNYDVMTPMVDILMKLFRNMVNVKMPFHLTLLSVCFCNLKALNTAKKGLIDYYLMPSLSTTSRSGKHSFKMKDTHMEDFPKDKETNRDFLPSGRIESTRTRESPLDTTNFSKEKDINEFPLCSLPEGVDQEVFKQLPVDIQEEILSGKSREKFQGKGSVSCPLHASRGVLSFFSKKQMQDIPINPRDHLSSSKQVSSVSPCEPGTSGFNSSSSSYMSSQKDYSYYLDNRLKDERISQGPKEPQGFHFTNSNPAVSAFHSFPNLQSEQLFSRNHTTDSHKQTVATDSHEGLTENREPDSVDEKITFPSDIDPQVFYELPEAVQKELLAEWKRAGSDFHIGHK
# Chain of Bifunctional 3'-5' exonuclease/ATP-dependent helicase WRN (Homo sapiens) (Q14191 whole entry, looked up): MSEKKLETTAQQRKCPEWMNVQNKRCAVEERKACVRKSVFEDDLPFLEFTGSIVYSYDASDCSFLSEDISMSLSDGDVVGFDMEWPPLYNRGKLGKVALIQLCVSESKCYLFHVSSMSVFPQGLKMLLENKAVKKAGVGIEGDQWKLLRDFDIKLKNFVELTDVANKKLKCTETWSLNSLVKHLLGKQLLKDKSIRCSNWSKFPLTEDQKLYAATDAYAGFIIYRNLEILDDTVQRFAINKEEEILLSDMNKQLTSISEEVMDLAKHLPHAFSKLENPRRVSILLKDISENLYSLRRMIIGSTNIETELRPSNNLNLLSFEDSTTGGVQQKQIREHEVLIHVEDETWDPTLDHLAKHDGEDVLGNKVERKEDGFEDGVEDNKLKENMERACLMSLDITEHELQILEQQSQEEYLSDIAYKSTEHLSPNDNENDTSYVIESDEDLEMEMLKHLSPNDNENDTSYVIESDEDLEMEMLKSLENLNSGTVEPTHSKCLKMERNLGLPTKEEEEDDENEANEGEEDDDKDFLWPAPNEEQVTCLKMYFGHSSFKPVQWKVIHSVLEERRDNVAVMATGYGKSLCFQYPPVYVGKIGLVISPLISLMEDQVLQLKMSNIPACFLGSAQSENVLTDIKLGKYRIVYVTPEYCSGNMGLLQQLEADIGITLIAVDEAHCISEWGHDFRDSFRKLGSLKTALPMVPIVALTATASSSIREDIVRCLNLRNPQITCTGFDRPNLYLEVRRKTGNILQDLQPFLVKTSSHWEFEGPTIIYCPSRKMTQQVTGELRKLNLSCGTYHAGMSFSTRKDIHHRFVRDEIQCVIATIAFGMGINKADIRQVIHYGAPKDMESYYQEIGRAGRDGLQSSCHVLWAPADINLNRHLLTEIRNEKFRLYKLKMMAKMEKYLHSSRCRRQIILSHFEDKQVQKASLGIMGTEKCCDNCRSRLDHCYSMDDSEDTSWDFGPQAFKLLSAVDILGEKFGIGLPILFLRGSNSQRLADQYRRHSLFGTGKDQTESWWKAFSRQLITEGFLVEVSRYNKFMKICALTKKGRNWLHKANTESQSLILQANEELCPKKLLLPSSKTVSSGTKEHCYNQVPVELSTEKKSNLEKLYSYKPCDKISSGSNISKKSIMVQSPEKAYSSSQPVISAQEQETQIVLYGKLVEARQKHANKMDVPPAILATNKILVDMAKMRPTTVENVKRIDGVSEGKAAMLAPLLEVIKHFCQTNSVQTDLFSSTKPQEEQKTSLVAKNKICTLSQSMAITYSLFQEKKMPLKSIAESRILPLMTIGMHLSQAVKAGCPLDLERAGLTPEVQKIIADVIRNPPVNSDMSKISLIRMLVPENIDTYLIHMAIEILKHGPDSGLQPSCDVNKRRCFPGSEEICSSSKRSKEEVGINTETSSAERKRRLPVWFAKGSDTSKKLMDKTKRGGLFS
# Chain of RecQ-like DNA helicase BLM (Homo sapiens) (P54132 whole entry, looked up): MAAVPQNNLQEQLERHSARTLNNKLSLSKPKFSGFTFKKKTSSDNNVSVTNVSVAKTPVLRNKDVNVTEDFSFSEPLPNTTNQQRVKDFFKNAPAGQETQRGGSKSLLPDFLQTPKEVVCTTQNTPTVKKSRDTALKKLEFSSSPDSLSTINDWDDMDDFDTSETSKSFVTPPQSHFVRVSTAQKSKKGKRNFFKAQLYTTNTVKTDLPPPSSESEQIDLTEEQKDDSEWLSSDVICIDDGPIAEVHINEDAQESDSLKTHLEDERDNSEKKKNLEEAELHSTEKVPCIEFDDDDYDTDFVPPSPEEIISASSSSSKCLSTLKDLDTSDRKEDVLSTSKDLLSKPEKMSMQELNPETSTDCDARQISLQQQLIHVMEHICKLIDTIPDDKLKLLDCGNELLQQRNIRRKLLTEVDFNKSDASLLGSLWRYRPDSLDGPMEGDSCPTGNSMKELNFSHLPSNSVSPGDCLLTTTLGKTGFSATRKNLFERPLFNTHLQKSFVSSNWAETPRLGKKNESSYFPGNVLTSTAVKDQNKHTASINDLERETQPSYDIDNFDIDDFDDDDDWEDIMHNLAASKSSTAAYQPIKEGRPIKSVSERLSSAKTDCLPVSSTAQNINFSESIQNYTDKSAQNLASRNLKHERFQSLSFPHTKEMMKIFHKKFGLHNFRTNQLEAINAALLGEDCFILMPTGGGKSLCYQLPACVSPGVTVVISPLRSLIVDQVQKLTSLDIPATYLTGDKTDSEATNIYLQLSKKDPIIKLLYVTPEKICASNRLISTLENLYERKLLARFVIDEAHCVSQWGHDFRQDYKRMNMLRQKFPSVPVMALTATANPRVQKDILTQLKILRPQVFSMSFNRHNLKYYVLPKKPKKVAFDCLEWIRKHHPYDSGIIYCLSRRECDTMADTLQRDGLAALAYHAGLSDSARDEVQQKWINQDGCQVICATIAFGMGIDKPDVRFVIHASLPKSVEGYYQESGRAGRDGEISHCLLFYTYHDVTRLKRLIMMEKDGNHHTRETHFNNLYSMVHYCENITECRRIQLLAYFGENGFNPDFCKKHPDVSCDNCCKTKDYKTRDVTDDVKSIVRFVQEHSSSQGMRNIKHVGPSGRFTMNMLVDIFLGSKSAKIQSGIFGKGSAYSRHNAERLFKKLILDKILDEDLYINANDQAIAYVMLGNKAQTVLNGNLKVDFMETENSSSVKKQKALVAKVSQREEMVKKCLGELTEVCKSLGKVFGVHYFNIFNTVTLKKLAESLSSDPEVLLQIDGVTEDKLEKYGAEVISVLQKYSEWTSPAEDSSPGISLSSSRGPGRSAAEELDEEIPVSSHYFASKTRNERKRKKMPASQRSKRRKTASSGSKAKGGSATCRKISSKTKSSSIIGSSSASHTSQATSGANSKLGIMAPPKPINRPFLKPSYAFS
# Chain of Guanine nucleotide-binding protein G(i) subunit alpha-1 (Homo sapiens) (P63096 whole entry, looked up): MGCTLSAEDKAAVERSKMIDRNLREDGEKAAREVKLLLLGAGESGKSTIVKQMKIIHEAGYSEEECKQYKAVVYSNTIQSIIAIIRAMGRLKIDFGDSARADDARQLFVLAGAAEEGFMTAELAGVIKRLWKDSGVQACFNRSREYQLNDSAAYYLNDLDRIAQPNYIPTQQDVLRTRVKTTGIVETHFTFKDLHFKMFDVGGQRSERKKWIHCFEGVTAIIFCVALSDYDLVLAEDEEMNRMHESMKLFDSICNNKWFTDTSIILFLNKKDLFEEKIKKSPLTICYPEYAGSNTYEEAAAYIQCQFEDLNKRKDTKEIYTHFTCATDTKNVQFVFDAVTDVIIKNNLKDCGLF
smiles,measurement,setting,value
O=C(NCc1ccccn1)c1ccc2nc(-c3ccco3)c(-c3ccco3)nc2c1,Potency,[1],10 µM (active)
Oc1ccc2ccccc2c1N=Nc1nccs1,outcome,[2],inactive
CC(C)(C)C(=O)OCc1nc(-c2ccc(O)c(O)c2)cs1,Potency,[3],inactive
N#Cc1ccccc1CN1C(=O)S/C(=C/c2cccn2-c2cccc(C(=O)O)c2)C1=O,Potency,[3],inactive
same,Potency,[4],67 µM (active)
same,Potency,[5],21.5 µM (active)
same,outcome,[6],inactive
same,Potency,[7],60.1 µM (active)
same,Potency,[8],17.1 µM (active)
CC[C@@H](CO)Nc1nc(NCc2ccccc2)c2ncn(C(C)C)c2n1,outcome,[9],inactive
same,outcome,[10],inactive
same,outcome,[11],inactive
same,outcome,[12],inactive
same,Potency,[13],inactive
same,outcome,[14],inactive
same,outcome,[15],inactive
same,outcome,[16],inactive
